For some assays here: Measured potencies and affinities stand elsewhere.

What all share (set-up): scale not given: direction of the effect not stated beside the values
For assay [1], the target named is Protein translocase subunit SecA (Escherichia coli (strain K12)) (UniProt P10408). The assay can be described thus: Assay to Identify E. coli SecA ATPase Inhibitors. The format is functional. The settings on record: 30 µM.
Assay [2] has as its target T1, Ubiquitin-activating enzyme e1, putative (Leishmania donovani (strain BPK282A1)) (UniProt E9BSI1).
T1 sequence (whole entry): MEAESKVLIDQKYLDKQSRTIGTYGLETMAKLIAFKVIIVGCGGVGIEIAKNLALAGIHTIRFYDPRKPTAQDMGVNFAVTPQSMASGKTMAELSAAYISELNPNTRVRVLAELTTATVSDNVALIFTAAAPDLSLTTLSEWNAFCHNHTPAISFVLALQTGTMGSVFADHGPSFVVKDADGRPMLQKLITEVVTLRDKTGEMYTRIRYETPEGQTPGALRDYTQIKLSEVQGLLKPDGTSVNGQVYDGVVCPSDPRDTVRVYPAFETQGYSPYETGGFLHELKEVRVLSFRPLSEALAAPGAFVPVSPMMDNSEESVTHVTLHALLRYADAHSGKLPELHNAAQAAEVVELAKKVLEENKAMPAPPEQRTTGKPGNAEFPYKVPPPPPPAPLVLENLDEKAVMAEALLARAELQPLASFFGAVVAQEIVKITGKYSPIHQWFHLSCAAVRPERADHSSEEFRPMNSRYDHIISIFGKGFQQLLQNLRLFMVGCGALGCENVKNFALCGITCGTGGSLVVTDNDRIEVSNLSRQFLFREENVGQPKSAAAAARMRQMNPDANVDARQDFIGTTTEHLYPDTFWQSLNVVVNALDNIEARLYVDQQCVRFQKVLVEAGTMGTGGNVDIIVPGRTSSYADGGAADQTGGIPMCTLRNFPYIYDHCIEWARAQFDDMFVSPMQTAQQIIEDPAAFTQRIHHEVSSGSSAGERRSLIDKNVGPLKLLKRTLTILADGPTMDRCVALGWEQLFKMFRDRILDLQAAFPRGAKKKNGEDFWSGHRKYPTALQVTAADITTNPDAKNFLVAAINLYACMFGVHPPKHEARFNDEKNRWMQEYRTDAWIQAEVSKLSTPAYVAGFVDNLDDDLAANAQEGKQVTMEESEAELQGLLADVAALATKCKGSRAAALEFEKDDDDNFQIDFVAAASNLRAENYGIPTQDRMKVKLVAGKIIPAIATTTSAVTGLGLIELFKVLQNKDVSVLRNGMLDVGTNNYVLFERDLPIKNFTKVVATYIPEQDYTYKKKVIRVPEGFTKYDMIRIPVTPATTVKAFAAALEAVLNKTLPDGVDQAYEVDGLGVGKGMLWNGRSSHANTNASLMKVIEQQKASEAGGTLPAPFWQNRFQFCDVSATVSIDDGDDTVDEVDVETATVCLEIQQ
As to the kind of experiment: Leishmania donovani Ubiquitin Activating Enzyme (LdE1). It is filed as functional. The settings on record: 30 µM.

The target in assay [3] is AMP-activated protein kinase, AMPK (Homo sapiens) (UniProt P54646+O43741+P54619+Q9UGJ0+Q9Y478+Q13131+Q9UGI9). The assay can be described thus: AMP-dependent Kinase enzyme assay. An in vitro enzyme assay that detects ADP turnover that is directly proportional to AMPK activity. This uses naive AMPK that is activated during the assay with MK-8722. The format is functional. The settings on record: 30 µM.

Assay [4] has as its target Sialic acid-binding Ig-like lectin 9 (Homo sapiens) (UniProt Q9Y336). The assay can be described thus: Hs-Siglec9 ALPHAscreen SOP 20170721. The settings on record: 10 µM. A general note: In Alpha technology, singlet oxygen from a donor bead excites a nearby acceptor bead.
A further assay concerns Trypanosoma cruzi. As to the kind of experiment: Trypanosoma cruzi phosphomannomutase and mannose-1-phosphate guanylyltransferase assay. The format is functional. The settings on record: 10 µM.
In assay [5] the target is T2, Arginase-2, mitochondrial (Homo sapiens) (UniProt P78540).
T2 sequence (whole entry): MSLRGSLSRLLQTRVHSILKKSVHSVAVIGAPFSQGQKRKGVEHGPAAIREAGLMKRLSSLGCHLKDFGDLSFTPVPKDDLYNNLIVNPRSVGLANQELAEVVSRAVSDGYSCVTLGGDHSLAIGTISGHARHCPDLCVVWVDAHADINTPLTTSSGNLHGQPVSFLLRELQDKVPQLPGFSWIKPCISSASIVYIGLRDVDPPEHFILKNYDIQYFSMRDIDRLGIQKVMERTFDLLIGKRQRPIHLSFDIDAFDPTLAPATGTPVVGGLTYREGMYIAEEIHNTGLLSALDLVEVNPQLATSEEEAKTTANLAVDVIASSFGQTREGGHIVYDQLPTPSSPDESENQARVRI
The assay can be described thus: in vitro enzyme assay to detect the production of urea directly proportional to the activity of Arginase II. Note: in the data most compounds retested in dose-response had high values. The format is functional. The settings on record: 33.3 µM.

The target in assay [6] is T3, Proteasome subunit beta (Trypanosoma cruzi) (UniProt O96673).
T3 sequence (whole entry): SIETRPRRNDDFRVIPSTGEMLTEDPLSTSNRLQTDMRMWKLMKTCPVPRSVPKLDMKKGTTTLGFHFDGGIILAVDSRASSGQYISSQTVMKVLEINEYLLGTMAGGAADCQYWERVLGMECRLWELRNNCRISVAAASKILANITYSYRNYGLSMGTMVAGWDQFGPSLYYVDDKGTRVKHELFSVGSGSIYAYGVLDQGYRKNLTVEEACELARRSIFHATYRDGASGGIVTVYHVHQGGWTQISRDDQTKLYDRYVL
The assay can be described thus: Trypanosoma cruzi proteasome chymotrypsin-like activity (TcProtChymo) assay. Note: in the data most compounds retested in dose-response had high values. It is filed as functional. The settings on record: 9.37 µM.

The species entered for another assay is Homo sapiens. The assay can be described thus: To identify inhibition of the IFN signalling (Jak-Stat) pathway via expression of an eGFP reporter gene under the control of an IFN-stimulated response element (ISRE) containing MxA promoter. The settings on record: 30 µM. It is filed as functional. For orientation: In a reporter assay the amount or activity of a reporter protein is the signal.

Assay [7] deals with T4, Tyrosyl-tRNA synthetase, putative (Trypanosoma cruzi (strain CL Brener)) (UniProt Q4DSP6).
T4 sequence (whole entry): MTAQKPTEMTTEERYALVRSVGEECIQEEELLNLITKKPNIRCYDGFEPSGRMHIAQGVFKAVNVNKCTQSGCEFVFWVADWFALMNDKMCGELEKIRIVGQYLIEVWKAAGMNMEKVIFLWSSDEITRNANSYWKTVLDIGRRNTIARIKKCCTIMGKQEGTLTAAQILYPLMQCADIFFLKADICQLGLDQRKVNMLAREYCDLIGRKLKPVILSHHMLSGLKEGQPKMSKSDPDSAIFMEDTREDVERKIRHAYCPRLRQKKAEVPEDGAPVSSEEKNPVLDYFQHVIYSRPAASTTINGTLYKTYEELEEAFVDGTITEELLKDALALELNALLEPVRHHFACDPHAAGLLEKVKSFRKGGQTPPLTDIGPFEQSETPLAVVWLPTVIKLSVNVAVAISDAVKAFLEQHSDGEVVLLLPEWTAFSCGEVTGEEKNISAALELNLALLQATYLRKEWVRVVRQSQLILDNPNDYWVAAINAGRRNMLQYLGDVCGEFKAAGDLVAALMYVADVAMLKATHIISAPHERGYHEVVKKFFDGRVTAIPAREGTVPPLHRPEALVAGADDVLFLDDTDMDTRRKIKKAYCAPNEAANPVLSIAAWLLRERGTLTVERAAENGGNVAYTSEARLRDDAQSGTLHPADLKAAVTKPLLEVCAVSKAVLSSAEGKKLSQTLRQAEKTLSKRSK
As to the kind of experiment: Trypanosoma cruzi tyrosyl tRNA synthetase (TcYRS) _High Tyrosine SOP. Note: in the data most compounds retested in dose-response had high values. The settings on record: 30 µM. It is filed as functional.

Assay [8] addresses T4, Tyrosyl-tRNA synthetase, putative (Trypanosoma cruzi (strain CL Brener)). As to the kind of experiment: Trypanosoma cruzi tyrosyl tRNA synthetase (TcYRS) SOP. The format is functional. The settings on record: 30 µM.
For assay [9], the target named is Chromo domain-containing protein 1 (Saccharomyces cerevisiae (strain ATCC 204508 / S288c) (Baker's yeast)) (UniProt P32657). As to the kind of experiment: ScCHD-1 Enzyme Inhibition Assay. Note: in the data most compounds retested in dose-response had high values. It is filed as functional. The settings on record: 30 µM.
Chromo domain-containing protein 1 (Saccharomyces cerevisiae (strain ATCC 204508 / S288c) (Baker's yeast)), sequence (P32657 whole entry, the tested form may be a part): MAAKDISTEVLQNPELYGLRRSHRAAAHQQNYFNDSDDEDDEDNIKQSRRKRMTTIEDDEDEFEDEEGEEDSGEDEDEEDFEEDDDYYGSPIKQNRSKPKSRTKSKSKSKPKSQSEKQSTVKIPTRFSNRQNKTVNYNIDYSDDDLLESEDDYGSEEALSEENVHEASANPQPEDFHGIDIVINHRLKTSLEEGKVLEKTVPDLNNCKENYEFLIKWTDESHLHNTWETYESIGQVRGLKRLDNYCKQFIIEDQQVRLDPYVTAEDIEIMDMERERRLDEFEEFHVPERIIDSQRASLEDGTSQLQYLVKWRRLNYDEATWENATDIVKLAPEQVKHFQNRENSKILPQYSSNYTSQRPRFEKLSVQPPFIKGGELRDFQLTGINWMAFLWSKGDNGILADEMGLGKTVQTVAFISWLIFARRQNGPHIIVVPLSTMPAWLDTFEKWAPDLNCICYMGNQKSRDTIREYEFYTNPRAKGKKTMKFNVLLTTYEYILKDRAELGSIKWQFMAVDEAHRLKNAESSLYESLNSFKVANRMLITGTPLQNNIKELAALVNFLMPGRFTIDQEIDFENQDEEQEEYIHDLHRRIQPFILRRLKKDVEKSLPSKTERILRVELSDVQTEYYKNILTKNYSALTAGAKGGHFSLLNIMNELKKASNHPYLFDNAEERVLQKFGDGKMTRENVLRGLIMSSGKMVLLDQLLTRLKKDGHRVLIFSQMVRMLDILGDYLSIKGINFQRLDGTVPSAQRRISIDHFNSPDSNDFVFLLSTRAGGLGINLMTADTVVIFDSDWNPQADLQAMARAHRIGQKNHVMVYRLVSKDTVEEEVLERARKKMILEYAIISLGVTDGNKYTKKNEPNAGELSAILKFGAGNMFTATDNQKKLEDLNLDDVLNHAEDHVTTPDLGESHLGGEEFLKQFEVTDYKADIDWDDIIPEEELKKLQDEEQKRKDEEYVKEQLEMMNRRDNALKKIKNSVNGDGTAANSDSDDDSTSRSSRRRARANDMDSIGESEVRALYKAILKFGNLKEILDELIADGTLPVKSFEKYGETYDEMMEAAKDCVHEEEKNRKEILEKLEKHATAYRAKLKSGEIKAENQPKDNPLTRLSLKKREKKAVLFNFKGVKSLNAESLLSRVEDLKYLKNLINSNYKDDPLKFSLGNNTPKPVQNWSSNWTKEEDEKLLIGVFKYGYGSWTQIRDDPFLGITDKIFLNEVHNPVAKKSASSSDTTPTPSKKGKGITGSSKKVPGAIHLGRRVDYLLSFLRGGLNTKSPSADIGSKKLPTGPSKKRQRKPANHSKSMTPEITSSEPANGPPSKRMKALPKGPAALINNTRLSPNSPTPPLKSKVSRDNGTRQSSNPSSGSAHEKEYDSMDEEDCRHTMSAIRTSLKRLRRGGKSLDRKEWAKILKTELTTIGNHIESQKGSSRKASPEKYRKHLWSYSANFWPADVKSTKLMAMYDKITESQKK

Protein translocase subunit SecA (Escherichia coli (strain K12)), sequence (P10408 whole entry): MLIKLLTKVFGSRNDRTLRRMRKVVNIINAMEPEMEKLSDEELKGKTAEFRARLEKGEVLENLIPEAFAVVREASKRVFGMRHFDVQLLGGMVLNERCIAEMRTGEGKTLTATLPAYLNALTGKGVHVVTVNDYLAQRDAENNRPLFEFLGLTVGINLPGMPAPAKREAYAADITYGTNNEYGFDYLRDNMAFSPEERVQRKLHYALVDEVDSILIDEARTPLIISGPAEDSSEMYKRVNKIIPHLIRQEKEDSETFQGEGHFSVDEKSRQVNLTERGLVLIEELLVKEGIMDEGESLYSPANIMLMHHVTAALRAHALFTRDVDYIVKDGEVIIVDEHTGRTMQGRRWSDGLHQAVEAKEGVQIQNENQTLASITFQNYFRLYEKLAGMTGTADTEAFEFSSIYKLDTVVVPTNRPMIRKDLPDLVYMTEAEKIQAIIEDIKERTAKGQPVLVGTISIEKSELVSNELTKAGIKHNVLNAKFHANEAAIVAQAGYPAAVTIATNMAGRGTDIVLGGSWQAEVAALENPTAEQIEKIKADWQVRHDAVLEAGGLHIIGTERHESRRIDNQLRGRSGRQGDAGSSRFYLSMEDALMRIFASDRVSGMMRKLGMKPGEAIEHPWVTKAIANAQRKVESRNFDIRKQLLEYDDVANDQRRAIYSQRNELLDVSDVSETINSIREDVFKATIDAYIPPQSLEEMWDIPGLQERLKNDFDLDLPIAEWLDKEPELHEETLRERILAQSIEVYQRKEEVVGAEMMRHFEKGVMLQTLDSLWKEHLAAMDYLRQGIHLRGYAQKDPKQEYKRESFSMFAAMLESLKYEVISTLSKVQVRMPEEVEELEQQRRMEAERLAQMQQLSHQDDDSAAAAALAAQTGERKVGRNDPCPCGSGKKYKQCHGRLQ
Sialic acid-binding Ig-like lectin 9 (Homo sapiens), sequence (Q9Y336 whole entry): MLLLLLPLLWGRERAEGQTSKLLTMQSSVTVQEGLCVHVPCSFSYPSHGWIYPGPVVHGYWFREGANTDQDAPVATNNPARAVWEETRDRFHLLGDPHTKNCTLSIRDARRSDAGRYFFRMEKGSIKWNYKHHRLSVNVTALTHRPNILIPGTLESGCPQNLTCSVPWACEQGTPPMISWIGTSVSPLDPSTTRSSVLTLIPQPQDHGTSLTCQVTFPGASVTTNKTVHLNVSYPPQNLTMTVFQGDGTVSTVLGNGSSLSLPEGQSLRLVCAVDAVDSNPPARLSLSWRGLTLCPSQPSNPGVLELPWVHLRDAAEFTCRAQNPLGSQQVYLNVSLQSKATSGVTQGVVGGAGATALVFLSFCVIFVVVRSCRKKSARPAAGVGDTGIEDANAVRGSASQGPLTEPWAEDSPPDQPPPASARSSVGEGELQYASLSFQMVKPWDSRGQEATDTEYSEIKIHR

In the case of `CCn1cc(CNC2CC(=O)N(CCc3cccc(Cl)c3)C2)cn1` (stereo not given), the Percent Effect in assay [1] was -5.27%; in assay [2] it was 8.22%; in assay [3], 1.5%; in assay [4] it was 35.6%; with Trypanosoma cruzi, 0.397%; in [5], -3.99%. Besides, the Percent Effect was 8.65% in assay [6]; 2.71% in the assay listed under Homo sapiens; 2.08% in assay [7]; 8.64% in assay [8]; -4.3% in assay [9].

With `CCN(CC)C(CNC(=O)c1ccc(S(C)(=O)=O)cc1)c1ccco1` (stereo not given), the Percent Effect in assay [1] was -2.81%; in assay [2], 2.7%; in assay [3] it was 6.63%; in [4], -6.01%; in the assay with Trypanosoma cruzi it was 3.91%; in [5] it was -2.5%. Besides, the Percent Effect came to 14.8% in [6]; 8.16% in the assay listed under Homo sapiens; 8.91% in assay [7]; 11% in assay [8]; 3.77% in assay [9].

As for `Cc1cnn(CC2CN(CCS(=O)(=O)c3ccccc3)CCO2)c1` (stereo not given), the Percent Effect in assay [1] is -8.49%; in assay [2], 0%; in [3] it was 0.043%; in assay [4], -0.479%; in the assay with Trypanosoma cruzi, -2.25%; in assay [5], -0.248%. For the same compound, the Percent Effect in assay [6] is 5.41%; in the assay listed under Homo sapiens, 12.1%; in assay [7], 5.38%; in assay [8], 1.24%; in assay [9], -5.16%.

`CC(C)Cc1noc(CN2CCC(NC(=O)c3cccs3)CC2)n1`: the Percent Effect was -4.22% in [1]; 15.6% in [2]; 5.36% in assay [3]; 8.56% in assay [4]; 3.64% with Trypanosoma cruzi; -8.28% in assay [5]. Also, the Percent Effect in assay [6] was 19%; in the assay filed under Homo sapiens, 3.93%; in assay [7] it was 6.45%; in assay [8], 16.1%; in assay [9] it was -6.14%.

Consider `Cc1nc(N)cc(C2CN(C(=O)c3ccn(C)n3)CCO2)n1` (stereo not given), for which the Percent Effect is -6.21% in assay [1]; 17.6% in [2]; 0.477% in [3]; 3.12% in assay [4]; 0.198% in the assay with Trypanosoma cruzi; -3.94% in [5]. For the same compound, the Percent Effect is 10.4% in [6]; 8.03% in the assay filed under Homo sapiens; 3.23% in [7]; 16.9% in [8]; -24.2% in assay [9].

For the compound `Cc1noc(C)c1-c1cnc(CC2CCN(C(=O)c3cc[nH]n3)C2)cn1` (stereo not given), the Percent Effect in assay [1] was -0.461%; in assay [2], 9.46%; in assay [3] it was 11.7%; in [4], -4.31%; in the assay with Trypanosoma cruzi, -2.37%; in assay [5], -2.09%. Besides, the Percent Effect in [6] was 7.02%; in the assay listed under Homo sapiens, 3.9%; in assay [7], 8.6%; in [8] it was 14.3%; in assay [9], -9.57%.

As for `Cc1nsc(C(=O)N2CCc3ccccc3C2)n1`, the Percent Effect in [1] is -7.16%; in [2], 13%; in [3] it was -4.33%; in assay [4], -9.01%; in the assay on Trypanosoma cruzi, 4.44%; in assay [5], -1.94%. In addition, the Percent Effect in [6] was 5.22%; in the assay listed under Homo sapiens, 3.35%; in [7], 3.17%; in assay [8] it was 8.97%; in assay [9] it was -9.64%.

For the compound `COc1ccccc1CC(=O)NCCCN1CCCC1C(=O)N(C)C` (stereo not given), the Percent Effect in assay [1] was -0.00806%; in assay [2], 8.22%; in [3], -2.99%; in [4], 6.95%; in the assay with Trypanosoma cruzi, 2.35%; in assay [5], 8.64%. In addition, the Percent Effect in assay [6] is 18.6%; in the assay listed under Homo sapiens, -15.4%; in assay [7] it was 6.45%; in assay [8] it was -2.5%; in assay [9], -6.6%.

As to `Cc1cnn(CCNCc2nc(Cc3ccccc3)no2)c1`, the Percent Effect in assay [1] was -0.787%; in assay [2], 0%; in assay [3] it was -3.33%; in [4], -0.739%; with Trypanosoma cruzi, -1.32%; in assay [5], 5.75%. Besides, the Percent Effect in assay [6] amounted to 5.51%; in the assay listed under Homo sapiens it was 13.2%; in assay [7] it was 5.39%; in assay [8], 7.32%; in assay [9] it was 2.72%.

Regarding `CC(C)(C)n1cc(C(=O)N2CCN(Cc3ccsc3)CC2)cn1`, the Percent Effect in assay [1] was -3.19%; in [2], 10.5%; in assay [3], 2.2%; in [4], 9.1%; in the assay with Trypanosoma cruzi it was 7.71%; in assay [5] it was -3.06%. The Percent Effect was 3.51% in [6]; -5.26% in the assay filed under Homo sapiens; 6.37% in assay [7]; 17.1% in assay [8]; -11% in [9].

(Values after ChEMBL document CHEMBL3988442, “University of Dundee, Small-Polar-MMV Screening Library” (2021).)
